Source: PubChem BioAssay
APE1 inh = APE1 (human) endonuclease inhibition; AID 2517; Potency, µM (titrated, usually from 65.8 µM), hits mostly inhibitors; 350,000 compounds, 0.35% hits; P27695; recombinant APE1, TAMRA/BHQ-2 abasic DNA cleavage fluorescence; further: nearly all actives have a fitted effect of over 55% in size
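Substrate: short duplex with […] THF abasic site, 5'-TAMRA and 3'-BHQ-2, 50 nM final. APE1 at 0.75 nM, preincubated 15 min RT with compound. Fluorescence increase from first to third read measured activity.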
BLM helicase inh = Bloom syndrome helicase (human) inhibition | Potency, µM (titrated, usually from 56.1 µM), actives largely listed as inhibitors | 350,000 compounds, 0.2% hits | recombinant BLM DNA unwinding, fluorescence dequenching; further: nearly all actives have a fitted effect of over 35% in size
KAT2A inh = blocks human GCN5L2 histone acetyltransferase. GCN5L2 HAT assay, ThioGlo1 CoA-SH fluorescence. Potency, µM (doses to about 58.9 µM), actives largely listed as inhibitors. 390,000 compounds, 0.21% hits
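qHTS, 1536-well. 20nM enzyme, pH 7.5 HEPES/EDTA/Tween-20 buffer; 15 min compound preinc., RT. Start: 75uM H3(1-25), 70uM AcCoA, 50uM ThioGlo1. Read Ex340/Em540 at t=0 (autofluorescence flag) and t=20 min.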
TDP1 block = blocks human tyrosyl-DNA phosphodiesterase 1; recombinant TDP1, AlphaScreen DNA substrate cleavage; Potency, µM (highest dose often 130 µM), actives largely listed as inhibitors; 350,000 compounds, 0.28% hits; further: nearly all actives have a fitted effect of over 40% in size
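Here, a 5' biotin and 3' phosphotyrosine-FITC DNA oligonucleotide reports Tdp1 activity: intact substrate bridges AlphaScreen beads, while cleavage leaves a 3' phosphate and drops signal. All incubations at room temperature.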
RGS4 inh = human RGS4 inhibition | Potency, µM (top dose mostly 114 µM), most hits filed as inhibitors | 390,000 compounds, 0.039% hits | P49798 | AID 504845 | Transcreener GDP fluorescence polarization, RGS4-accelerated GTP hydrolysis; further: nearly all actives have a fitted effect of over 75% in size
Target sequence (P49798 whole entry, looked up): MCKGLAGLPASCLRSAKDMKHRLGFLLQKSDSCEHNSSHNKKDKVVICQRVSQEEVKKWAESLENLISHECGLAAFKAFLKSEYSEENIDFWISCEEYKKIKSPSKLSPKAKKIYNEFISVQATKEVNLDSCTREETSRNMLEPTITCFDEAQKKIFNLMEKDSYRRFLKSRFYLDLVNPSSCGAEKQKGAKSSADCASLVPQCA
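MLSMR compounds (23 nl, pin-transferred) preincubated 10 min at room temperature with a 500nM (2x) first reagent, then RGS4 at 900nM (2x) plus Transcreener GDP mix added; fluorescence polarization (620/688 nm) read before and after 90 min at 30 °C.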
RECQ1 inh-1 = RECQ1 (human) helicase inhibition | Potency, µM (titrated, usually from 57.3 µM), actives largely listed as inhibitors | RECQ1 DNA unwinding, red fluorescence kinetic read | P46063 | 240,000 compounds, 0.54% hits; further: nearly all actives have a fitted effect of over 30% in size
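RECQ1T1 50 nM; forked duplex (20 bp + 30-nt ss tails) 200 nM, ATP 2 mM final; pH 8.0, 2 mM MgCl2, 2.5 ug/ml poly(dI-dC); 15 min compound preincubation; discontinuous kinetic read over 2 h at RT.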
RECQ1 inh conf = confirmation of human RECQ1 helicase inhibitors; shares compounds with RECQ1 inh-1; RECQ1 helicase DNA unwinding, fluorescence; Potency, µM (titrated, usually from 229 µM), usual class: inhibitors; 610 compounds, 28% hits; further: nearly all actives have a fitted effect of over 45% in size
RECQ1 ADP FP = counter-screen for RECQ1 inhibitors: ADP displacement. ADP fluorescence polarization displacement counterscreen. shares compounds with RECQ1 inh-1. 530 compounds, 27% hits. AID 2711. Potency, µM (titrated, usually from 228 µM), hits mostly inhibitors; further: nearly all actives have a fitted effect of over 45% in size
RECQ1 inh-2 = confirmation of human RECQ1 helicase inhibitors; 1,100 compounds, 15% hits; recombinant RECQ1 DNA unwinding, red fluorescence; shares compounds with RECQ1 inh-1; Potency, µM (titrated, usually from 119 µM), hits mostly inhibitors; further: nearly all actives have a fitted effect of over 50% in size
Calls only; - = inactive; ? = inconclusive; . = no result given. A selection follows. The call rests on the fitted dose curve; in most records, active means well fitted curve in the direction sought with a large enough effect; inconclusive means small, poorly fitted or top-dose-only effect, or another doubt; inactive means no such curve, though single readings can be large; an effect the other way counts as inactive or inconclusive.

SMILES	APE1 inh	BLM helicase inh	KAT2A inh	TDP1 block	RGS4 inh	RECQ1 inh-1	RECQ1 inh conf	RECQ1 ADP FP	others
CN(Cc1ccco1)S(=O)(=O)c1ccc2c(c1)CCN2C(=O)CCC(=O)O	-	-	-	-	-	-	-	-
Cc1ccc(CNS(=O)(=O)c2ccc3c(c2)CCN3C(=O)CCCC(=O)O)cc1	-	-	-	-	-	-	-	-
C[C@@]12CCc3occc3[C@H]1CC[C@@]13C[C@@H](CC[C@H]12)[C@@](O)(CO)C3	-	-	-	-	.	-	.	.
CCc1ccc2[nH]c(=O)c(CN(Cc3cccnc3)Cc3nnnn3Cc3ccccc3)cc2c1	.	.	.	-	-	.	.	.
CCOC(=O)c1c(NC(=O)/C=C\C(=O)O)sc(C)c1-c1ccccc1	-	-	-	-	?	-	.	.
Cc1ccc(OCc2ccc(C(=O)Nc3ccc(C(N)=O)cc3)o2)c([N+](=O)[O-])c1	-	-	-	-	?	?	.	.	RECQ1 inh-2=?
O=C(O)c1ccc(N2C(=O)/C(=C/C=C/c3ccccc3)SC2=S)cc1	-	-	-	-	-	-	.	.
CSCC[C@H](NC(=O)[C@H](CC(C)C)N1CCC(NC(=O)[C@@H](NC(=O)[C@H](Cc2ccccc2)NC(=O)[C@H](CO)NC(=O)[C@H](CC(=O)O)NC(=O)[C@@H](N)CCCCN)C(C)C)C1=O)C(N)=O (stereo partly drawn)	-	-	-	-	.	-	.	.
NC(=O)C1CCN(c2nc(-c3ccccc3[N+](=O)[O-])cs2)CC1	-	.	.	.	.	.	.	.
O=C(NC(Cc1c[nH]c2ccccc12)C(=O)O)/C(=C/c1ccc(F)cc1)NC(=O)c1ccccc1 (stereo not drawn)	-	-	-	.	-	-	-	-
C=CCNC(=O)c1onc(CSc2cccc(OC)c2)c1C(=O)O	-	-	-	-	-	-	-	?
O=C(O)c1ccc(Cl)c(NC(=O)C2CCCN2S(=O)(=O)c2cccc3nsnc23)c1 (stereo not drawn)	-	-	-	-	-	-	-	-
Cc1ccc(S(=O)(=O)N2CCC(C(=O)NCCN3CCCCCC3)CC2)cc1	-	-	-	-	-	?	.	.	RECQ1 inh-2=-
